# Screening data from PubChem.
# In the library only some 18% were active in any assay of this set; here they are far more common.
# VDR inh – vitamin D3 receptor (human) inhibition. VDR-SRC2-3 peptide fluorescence polarization, 2 h. 400,000 compounds, 0.93% hits. Potency, µM, for the others: max response, negative = inhibition, actives largely listed as inhibitors. P11473
#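 Fluorescence polarization assay of small-molecule disruption of VDR binding to coregulator peptide SRC2-3. Compounds and controls pin-transferred, then read after 2 h incubation at ambient room temperature.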
# GCN5L2 inh – GCN5L2 (KAT2A) acetyltransferase inhibition; Q92830; GCN5L2 HAT assay, ThioGlo1 CoA-SH fluorescence; Potency, µM (series often up to 58.9 µM), inactives show at the highest dose activity change, negative = inhibition, actives largely listed as inhibitors; 390,000 compounds, 0.21% hits; AID 504327
# Target sequence (Q92830 whole entry, looked up): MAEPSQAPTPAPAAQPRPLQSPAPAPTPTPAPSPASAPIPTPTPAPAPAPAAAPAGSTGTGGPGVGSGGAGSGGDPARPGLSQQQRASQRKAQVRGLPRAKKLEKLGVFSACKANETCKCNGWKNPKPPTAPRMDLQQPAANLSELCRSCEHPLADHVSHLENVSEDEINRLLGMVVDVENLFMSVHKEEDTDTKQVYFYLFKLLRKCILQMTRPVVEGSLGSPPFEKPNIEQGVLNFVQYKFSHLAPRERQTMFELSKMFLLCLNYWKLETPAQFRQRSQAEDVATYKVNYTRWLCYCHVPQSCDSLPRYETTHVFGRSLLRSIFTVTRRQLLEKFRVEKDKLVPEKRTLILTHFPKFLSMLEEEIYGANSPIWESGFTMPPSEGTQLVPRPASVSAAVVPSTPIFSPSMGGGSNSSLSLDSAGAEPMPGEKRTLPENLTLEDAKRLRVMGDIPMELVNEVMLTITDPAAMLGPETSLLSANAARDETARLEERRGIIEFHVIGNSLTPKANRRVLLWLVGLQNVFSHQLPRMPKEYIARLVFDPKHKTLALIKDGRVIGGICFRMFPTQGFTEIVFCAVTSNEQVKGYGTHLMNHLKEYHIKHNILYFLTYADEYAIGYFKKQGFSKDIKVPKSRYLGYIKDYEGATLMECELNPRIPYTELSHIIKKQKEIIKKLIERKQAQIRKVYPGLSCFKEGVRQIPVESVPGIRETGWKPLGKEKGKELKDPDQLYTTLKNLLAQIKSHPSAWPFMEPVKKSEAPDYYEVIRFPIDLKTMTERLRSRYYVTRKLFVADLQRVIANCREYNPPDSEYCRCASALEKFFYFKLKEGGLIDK
#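 Titration-based screen in which CoA formation is detected via maleimide probe ThioGlo1 (50uM) turning fluorescent on thiol reaction; substrates H3(1-25) 75uM and acetyl-CoA 70uM, GCN5L2 20nM, 20 min incubation at room temperature.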
# TDP1 block – inhibitors of human tyrosyl-DNA phosphodiesterase TDP1; 350,000 compounds, 0.28% hits; Potency, µM (titrated, usually from 130 µM), for the others: top-dose activity change, negative = inhibition, usual class: inhibitors; Q9NUW8; AID 485290; recombinant TDP1, AlphaScreen DNA substrate cleavage; further: nearly all actives have a fitted effect of over 40% in size
#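 Recombinant human Tdp1 (E. coli-expressed, 1 nM final) preincubated with compounds 15 min at room temperature, then 5'-biotin/3'-phosphotyrosine-FITC DNA substrate (15 nM final) added for 5 min. AlphaScreen beads (10 ug/ml final) added 10 min; cleavage lowers signal.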
# TDP1 cell noCPT – qHTS for Inhibitors of human tyrosyl-DNA phosphodiesterase 1 (TDP1): qHTS in cells in absence of CPT; DT40 Tdp1-/- hTDP1 cells, no CPT, ATP luminescence, 48 h; AID 686978, 2013; Potency, µM (titrated, usually from 46.2 µM), for the others: top-dose activity change, negative = growth inhibition, most hits filed as inhibitors; 420,000 compounds, 15% hits; further: nearly all actives have a fitted effect of over 55% in size
#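 No-CPT arm: Tdp1-/-;hTDP1 DT40 cells (400/well) plus compounds, incubated ≥48 hr at 37 °C. Readout CellTiter-Glo luminescence.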
# TDP1 cell CPT – growth inhibition of DT40 Tdp1-/-;hTDP1 cells with camptothecin (screen for TDP1 inhibitors); 420,000 compounds, 12% hits; AID 686979; Potency, µM (highest dose often 46.2 µM), for inactives: top-dose activity change, negative = growth inhibition, actives largely listed as inhibitors; chicken DT40 Tdp1-/-;hTDP1 cells + 20 nM CPT, ATP luminescence, 48 h; further: nearly all actives have a fitted effect of over 55% in size
#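 Cell growth measured by CellTiter-Glo luminescence after a minimum 48 h, 37 C compound exposure with 20 nM CPT in Tdp1-knockout DT40 cells stably expressing hTDP1, seeded 400/well; qHTS titration format.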
# PLK1 PBD block – PLK1 (human) polo-box domain binding inhibition; P53350; Plk1 PBD binding of FITC phosphopeptide, fluorescence polarization; Potency, µM, without a hit: max response, negative = inhibition, hits mostly inhibitors; 360,000 compounds, 2.8% hits; further: series mostly up to about 57 µM; nearly all actives have a fitted effect of over 65% in size
# TbPYK confirm – confirmation of Trypanosoma brucei pyruvate kinase inhibitors | shares compounds with PLK1 PBD block | recombinant TbPYK, Kinase-Glo ATP luminescence | Potency, µM (top dose mostly 76.9 µM), for inactives: top-dose activity change, negative = inhibition, usual class: inhibitors | 890 compounds, 67% hits | AID 720569; further: nearly all actives have a fitted effect of over 70% in size
# TbPYK ADP-Glo – TbPYK inhibition, orthogonal confirmation | recombinant TbPYK, ADP-Glo luminescence, 60 min | shares compounds with PLK1 PBD block | Potency, µM (titrated, usually from 76.9 µM), for the others: at the highest dose activity change, negative = inhibition, hits mostly inhibitors | 890 compounds, 62% hits; further: nearly all actives have a fitted effect of over 75% in size
# The depositor's hits bear a star; ? = inconclusive; . = not tested or not shown; [ ] = remark or other dose. The call rests on the fitted dose curve; in most records, active means well fitted curve in the direction sought with a large enough effect; inconclusive means small, poorly fitted or top-dose-only effect, or another doubt; inactive means no such curve, though single readings can be large; an effect the other way counts as inactive or inconclusive. On the % scale 0 is the no-effect control and ±100 the full control effect; potency means the concentration at half of the fitted maximal effect.
SMILES,VDR inh,GCN5L2 inh,TDP1 block,TDP1 cell noCPT,TDP1 cell CPT,PLK1 PBD block,TbPYK confirm,TbPYK ADP-Glo
CCn1c(CCNC(=O)c2cccs2)nnc1SCC(=O)c1ccc(OC)cc1,-13%,.,.,-21%,?,?,0.89µM*,14µM*
CC1=C(C(=O)Nc2ccccc2)C(c2coc3ccccc3c2=O)C2=C(CCCC2=O)N1 (stereo unspecified),-22%,40%,4%,-19%,-17%,-19%,.,.
Clc1cccc(-c2cc3nc(NCCOc4ccccc4)ccn3n2)c1,.,.,.,-5%,-2%,-7%,.,.
CCN1CCN(CCCNC(=O)c2cnn(-c3ccc(OC)cc3)c2C2CCN(C(=O)OC(C)(C)C)CC2)CC1,11%,-5%,-3%,-21%,-25%,.,.,.
COc1ccc(OC)c(C2NC(=O)c3sc(=S)n(-c4ccccc4)c3N2)c1 (stereo unspecified),89µM*,-4%,?,-38%,-23%,?,2µM*,2.5µM*
Cn1ncc(Br)c1C(=O)N1CCCCCC1,5%,-23%,2%,0%,-7%,-19%,.,.
Cc1ccc(-c2cc(C(=O)N3CC(C)CC(C)C3)c3ccccc3n2)o1 (stereo unspecified),?,-15%,-14%,18µM*,?,24µM*,25µM*,35µM*
Cc1ccc(/C=C/C(=O)NCc2ccc3c(c2)OCO3)o1,-16%,-8%,2%,?,?,?,11µM*,14µM*
CCCCOc1ccc(/C=C/C(=O)OCC(=O)NC(=O)NCC(C)C)cc1OCC,-7%,5%,0%,?,?,-11%,4%,-2%
Cc1ccc(-n2c(N)c(C(=O)N3CCN(C)CC3)sc2=S)cc1,25µM*,-21%,3%,-20%,?,3µM*,0.63µM*,4.5µM*
CN1CC(c2ccccc2)C(c2ccc(Cl)cc2)=N1 (stereo unspecified),-8%,0%,-3%,?,?,4%,.,.
Cc1cc(NC(=O)c2ccc3c(c2)N(Cc2cccc(Cl)c2)C(=O)c2ccccc2S3(=O)=O)ccc1Br,9%,-9%,4%,.,.,.,.,.
CCOC(=O)CCSc1nc(N2CCOCC2)c2c(c1C#N)CC(C)(C)OC2,-8%,-5%,.,-26%,-14%,-10%,11µM*,11µM*
CC(C)c1ccc(C2CC(=O)N3CN(Cc4ccco4)CSC3=C2C#N)cc1 (stereo unspecified),40µM*,?,1%,-18%,-26%,27µM*,0.14µM*,0.45µM*
Clc1ccc(N=c2ssnc2Cl)cc1,25µM*,14µM*,14%[56.1 µM],15µM*,10µM*,1.9µM*,7.9µM*,10µM*
O=C(O)Cc1ccc2sc(-c3ccccc3)nc2c1,-6%,-4%,5%,-28%,?,0%,32µM*,7%
OC(CNCc1ccccn1)c1ccccc1 (stereo unspecified),-15%,12%,-4%,?,-8%,-13%,.,.
Cn1c(=O)c(C(=O)NC2CCCCCC2)c(O)c2ccccc21,-7%,-7%,.,-17%,-6%,-4%,.,.
Cc1ccc(S(=O)(=O)N(C)C[C@H]2OCCCC[C@@H](C)Oc3ccc(N(C)C)cc3C(=O)N([C@H](C)CO)C[C@@H]2C)cc1,.,.,.,21µM*,?,-9%,7.1µM*,7.9µM*
O=C(O)CN1CCN(Cc2ccc(Cl)cc2)C1=O,-11%,-3%,3%,4%,-17%,7%,.,.
CC(C)c1cc2c(c(O)c1O)[C@@]13CCCC(C)(C)C1CC2OC3=O (stereo partly specified),?,?,.,8.2µM*,5.2µM*,6.7µM*,1.8µM*,3.5µM*
Cn1c2ccccc2c2ccc3c(c21)C(=O)C=CC3=O,25µM*,.,.,0.52µM*,0.41µM*,12µM*,-28%,-21%
Cc1ccc(/C=C/C(=O)NCCc2cccc(Cl)c2)o1,79µM*,?,.,18µM*,10µM*,30µM*,3.5µM*,4µM*
CCC(=O)/C=C1/Sc2ccccc2N1CC,?,-11%,2%,?,?,27µM*,?,18µM*
Cc1ccsc1C(=O)N1CCC1(C)C(=O)NS(=O)(=O)c1ccc(C#N)cc1 (stereo unspecified),.,.,.,-14%,3%,-3%,.,.
SMILES,VDR inh,GCN5L2 inh,TDP1 block,TDP1 cell noCPT,TDP1 cell CPT,PLK1 PBD block,TbPYK confirm,TbPYK ADP-Glo
O=C(Nc1ccc(F)c(Cl)c1)C1Cc2c(-c3ccc4c(c3)OCO4)ccnc2O1 (stereo unspecified),.,.,.,?,?,4%,.,.
Cc1ccc(/C=C/C(=O)NCC2COc3ccccc3O2)o1 (stereo unspecified),?,?,-1%,16µM*,16µM*,?,25µM*,22µM*
COc1cc(NC(=O)C(c2ccccc2)c2ccccc2)c(C(=O)O)cc1OC,0%,-5%,3%,9%,-3%,-1%,.,.
Cc1ccc(CN(C)C(=O)c2cc(COc3cccc(C(F)(F)F)c3)on2)o1,89µM*,-3%,5%[56.1 µM],18µM*,?,?,13µM*,11µM*
COc1cc(OC)c(C2CC(=O)N3CN(c4ccccc4C)CSC3=C2C#N)cc1OC (stereo unspecified),.,?,7%,.,.,.,.,.
CC1=C/C(=C(/c2cc(C)c(O)c(Br)c2)c2ccccc2S(=O)(=O)O)C=C(Br)C1=O,102%,-22%,.,?,?,?,22µM*,10%
c1cc2c(cc1CN1CCOCC1)OCO2,-12%,-4%,4%,18%,0%,-7%,12%,-3%
Cc1nc(-c2ccc(C(=O)N3CCCC3)cc2)cs1,-1%,-2%,3%,-27%,-1%,-9%,?,10%
O=C(c1ccc2ncsc2c1)N1CCN(c2ccc(O)cc2)CC1,4%,2%,-8%,21µM*,?,-19%,11µM*,?
C=C1C(=O)C23CCC4C(C)(C(=O)OC)CCCC4(C)C2CCC1(O)C3 (stereo unspecified),?,.,.,0.52µM*,0.65µM*,?,10µM*,14µM*
CN(C)c1ccc(N2C(=O)CC(c3ccccc3)CC2=O)cc1,-15%,-3%,-4%,-14%,9%,5%,.,.
C=CCn1c(CCC(O)CCCCC)n[nH]c1=S (stereo unspecified),0%,-3%,8%,0%,-9%,-5%,.,.
Cc1sc2ccccc2[n+]1CCC(C)S(=O)(=O)[O-] (stereo unspecified),?,-16%,-7%,-1%,-9%,?,.,.
CC(C)C(=O)Nc1cc2c3c(c1)CCN3C(=O)CC2,-6%,-4%,-2%,0%,14%,4%,.,.
